From PubChem BioAssay (NCI)
“And” between values parts separate entries of the source, which are not always exact repeats. Equal values may be shown once. This is part of a sample that, as a whole, favours compounds with a hit. Of some 83,000 tested, about 20% had one in any assay.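 Single-concentration screen, 48 h exposure, 96-well plates. Endpoint: percent growth. Below 10 = active.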 The source made the active and inactive calls.

System: A498 renal
Assay: NCI-60 one-dose screen, 48 h (100 = growth as untreated, 0 = no growth, -100 = all killed)
Conditions: 1 µM
Protocol: Growth inhibition of the A498 human tumor cell line is measured as a screen for anti-cancer activity. Cells are grown in 96 well plates and exposed to the test compound for 48 hours. Compounds are tested at a single concentration, which is 10^-5 M for most compounds. The reported endpoint is percent growth (GI% or GIPRCNT), where numbers from 0 - 100% represent growth inhibition, and numbers from -100% - 0 represent cell death. For example, a value of 40 represents 60% growth inhibition. A value of 0 means no net growth occurred over the course of the experiment. A value of -40 indicates 40% of cells at the beginning of the experiment died by the end of the experiment. A value of -100 means all cells are dead at the end of the experiment.
NCI-60 Human Tumor Cell Lines Screen was performed using the standard one-dose NCI protocol, which is described in more detail at https://dtp.cancer.gov/discovery_development/nci-60/default.htm.
Compounds with GIPRCNT values below 10 were considered active. Activity score was based on GIPRCNT using the following formula: […]
Score is 0 for GIPRCNT values of 100 or above, 50 for GIPRCNT values of 0, and 100 for GIPRCNT values of -100.

Row | SMILES | growth
1 | CC/C(=C(\c1ccc(O)cc1)c1ccc(OCCN(C)C(=O)CCOCCNC(=O)c2ccc3c(c2)CN([C@@H]2CCC(=O)NC2=O)C3=O)cc1)c1ccccc1 | 93.3% (inactive)

Same assay, conditions: 10 µM

Row | SMILES | growth
2 | CC/C(=C(\c1ccc(O)cc1)c1ccc(OCCN(C)C(=O)CCOCCNC(=O)c2ccc3c(c2)CN([C@@H]2CCC(=O)NC2=O)C3=O)cc1)c1ccccc1 | 89.6% (inactive)

Same assay, conditions: 10 µM unless noted

Row | SMILES | growth
3 | O=C(N/N=C/c1ccoc1)c1[nH]c2ccc(Br)cc2c1-c1ccccc1 | -82.9% (active)
4 | C/C(=N\Nc1ccc(C(=O)O)cc1)c1cnn(-c2cc(=O)[nH]c3ccc(C)cc23)c1C | 108% (inactive)
5 | CC(=O)Nc1cccc(-n2c(COc3ccc(Br)cc3)nc3ccccc32)c1 | 105% (inactive) and 124% (inactive)
6 | Fc1ccc(Nc2nnc(-c3c[nH]c4ccccc34)o2)cc1 | 133% (inactive)
7 | O=Cc1cncc(-c2ccc3ncnc(N4CCc5cc(F)c(Cl)cc54)c3c2)c1 | -30.4% (active)
8 | O=C(CSc1nc2ccccc2c(=O)[nH]1)NNC(=O)c1ccccc1Cl | 100% (inactive)
9 | CCCCNc1ccc2c3c(cccc13)C(=O)N(NCC(O)COc1ccc3c(C)cc(=O)oc3c1)C2=O (stereo not given) | 89.2% (inactive)
10 | Cc1nn(-c2ccccc2)c2ncn(CC(=O)N/N=C/c3ccccc3O)c(=O)c12 | 87.2% (inactive)
11 | Cc1oc(-c2ccccc2)nc1CN[C@@H]1C[C@@H]2C[C@H]([C@H]1C)C2(C)C | 31.6% (inactive)
12 | Cc1ccc(N=Nc2c(N)nn3c(-c4cc5cc(Br)ccc5oc4=O)ccnc23)cc1 | 51.9% (inactive)
13 | CCCCCCCCc1ccc(C(=O)Nc2ccc(C)cc2C(=O)O)cc1 | 109% (inactive)
14 | N/C(=N\c1nc2ccccc2s1)NC(=O)Nc1ccccc1[N+](=O)[O-] | 89% (inactive)
15 | CCCCNc1ccc2c3c(cccc13)C(=O)N(c1cccc(-c3nn(-c4ccccc4)cc3-c3nc4ccccc4s3)c1)C2=O | 131% (inactive)
16 | CN1CCN(CCS(=O)(=O)Nc2cc(-c3ccc4ncnc(Nc5ccc(F)c(Cl)c5)c4c3)cnc2Cl)CC1 | -30.9% (active)
17 | COc1ccc(NC(=O)Cn2c(/C=C/c3cccc(OC)c3)nc3ccccc3c2=O)cc1 | -42.8% (active)
18 | Nc1cc2ccccc2c(=O)n1NC(=O)c1ccccc1 | 145% (inactive)
19 | CNc1nc2ccccc2n2c(-c3ccc(O)c(O)c3)cnc12 | 92.4% (inactive)
20 | Cc1ccc(C2CC(c3ccc(NC(=S)Nc4ccccc4)cc3)=NN2c2ccc(S(N)(=O)=O)cc2)cc1 (stereo not given) | 76.4% (inactive)
21 | N#CCc1nnc(NC(=O)c2ccc(-n3c(=O)[nH]c4ccccc4c3=O)cc2)s1 | 96.2% (inactive)

Row | SMILES | growth
22 | Cc1cc(C(NC(=O)C2CC3(CC(Nc4cccc5c4C(=O)N(C4CCC(=O)NC4=O)C5=O)C3)C2)c2ccc3c(c2)OC(F)(F)O3)c(O)c2ncccc12 (stereo not given) | 115% (inactive)
23 | O=C(Cn1c(-c2ccccc2)nc2ccccc21)N=Nc1c(O)[nH]c2ccc(Cl)cc12 | -5.31% (active)
24 | Nc1cccc(-n2c(COc3ccc(I)cc3)nc3ccccc32)c1 | 112% (inactive) and 132% (inactive)
25 | Cc1ccc(C(=O)Nc2cc(-n3ccnc3)cc(C(F)(F)F)c2)cc1-n1cc(-c2cnc3cccnn23)nn1 | 180% (inactive)
26 | Cc1ccc(/C=C/C(=O)c2ccc(S(=O)(=O)NCCNc3nc(N(C)C)nc(N4CCOCC4)n3)cc2)cc1 | 96% (inactive)
27 | CCCCN1C(=O)/C(=C\C(=O)c2cc3ccccc3oc2=O)c2ccccc21 | 161% (inactive)
28 | O=C(N/N=C/c1ccc(Cl)o1)c1[nH]c2ccc(Br)cc2c1-c1ccccc1 | -25.6% (active)
29 | CCOc1ccccc1[C@H]1C(C(=O)c2ccc(Cl)cc2)C2(N[C@@H]1c1ccccc1)C(=O)Nc1ccc(Cl)cc12 (stereo not given in full) | 80.9% (inactive)
30 | ClC(Cn1ncc2c(Nc3cccc(Br)c3)nc(SCCN3CCOCC3)nc21)c1ccc(Br)cc1 (stereo not given) | 31.7% (inactive)
31 | COc1cc2cc(C(=O)N3C[C@@H](CCl)c4c3cc(OC(=O)N(CCC(=O)N3CCN(C)CC3)[C@H]3CCSSC3)c3ccccc43)[nH]c2c(OC)c1OC | -19.6% (active)
32 | O=[N+]([O-])c1cccc(-c2nnc3c(/C=C/c4ccc(F)cc4)nc4ccccc4n23)c1 | 102% (inactive)
33 | CN(C)C(=O)c1cc(-c2ccc3ncnc(N4CCc5cc(F)c(Cl)cc54)c3c2)cnc1N | -84.2% (active)
34 | COc1ccc(-c2nnc3c(/C=C/c4ccc(Br)cc4)nc4ccccc4n23)cc1 | 92.6% (inactive)
35 | Cc1ccc(C(=O)Nc2cc(-c3ccncc3)cc(C(F)(F)F)c2)cc1C#Cc1cnc2cccnn12 | 48.9% (inactive)
36 | CC1=C(C)C(=O)C(N2CCSCC2)=CC1=O | 98.2% (inactive)
37 | FC(F)(F)c1cc2c(Cl)ncnc2n1CCN1CCCCC1 | 113% (inactive)
38 | CCCCNC(=S)Nc1ccc(OCc2nc3ccc(Cl)cc3[nH]2)cc1 | 90% (inactive)
39 | COc1ccc(C(=O)/C=C/c2ccc3c(c2)OCCO3)cc1S(N)(=O)=O | 109% (inactive)
40 | N#C/C(=C/c1ccc([N+](=O)[O-])cc1)c1nnc(NC(=O)c2ccc(-n3c(=O)[nH]c4ccccc4c3=O)cc2)s1 | 132% (inactive)
